Records with an inconclusive call do not appear. Calls of active or inactive are those of the source. Unless noted, calls follow the shape of the dose curve; as a rule, active = well fitted curve in the direction sought with a large enough effect in the repeat runs; inconclusive = weak or mixed curves; inactive = no such curve, though single readings can be large; an effect the other way counts as inactive or inconclusive.
Experiments:
[1] = qHTS assay to identify small molecule agonists of the estrogen receptor alpha (ER-alpha) signaling pathway in the presence of an antagonist - cell viability counter screen (AID 1259386);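 also: series mostly up to about 92 µM; cells exposed to compounds for 22 h at 37 °C before the viability read; nearly all actives have a fitted effect of over 30% in size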
Procedure, shortened: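 Steps: 5-day stripped-FBS culture; seed and incubate 24hr; add ICI-182,780 (10.0nM final); pin 15-point compound titration; incubate 22hr at 37C; add CellTiter-Fluor at 21hr; read fluorescence.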

[2] = target: Progesterone receptor (Homo sapiens) (UniProt P06401); experiment: qHTS assay to identify small molecule agonists of the progesterone receptor (PR) signaling pathway (AID 1346784; calls by dose curve; also: nearly all actives have a fitted effect of over 30% in size)
Procedure, shortened: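 Compounds were tested for PR agonism in HEK 293T cells bearing a beta-lactamase gene under UAS control. Treatment lasted 16 hr at 37C; signal came from fluorescence of a FRET substrate.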

[3] = target: Progesterone receptor (Homo sapiens) (UniProt P06401); experiment: qHTS assay to identify small molecule antagonists of the progesterone receptor (PR) signaling pathway (AID 1346795; active = well fitted inhibition curve with a large enough effect in the signal ratio in the repeat runs, not every such curve was filed as active; the % refers to the signal ratio)
Procedure, shortened: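 In HEK293T cells bearing the PR-UAS-bla reporter, compound effects on promegestone-driven (1 nM) beta-lactamase expression are assessed after 16 hr using a fluorescent FRET substrate incubated 2 hr at room temperature.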

[4] = qHTS assay to identify small molecule antagonists of the progesterone receptor (PR) signaling pathway - cell viability counter screen (AID 1346798); also: series mostly up to about 92 µM; nearly all actives have a fitted effect of over 50% in size
Procedure, shortened: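 Following a 4 hr attachment, PR-UAS-bla HEK293T cells in charcoal-stripped FBS medium were exposed to compounds with R5020 for 16 hr; CellTiter-Glo was added and luminescence read after 30 min at room temperature.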

[5] = qHTS assay to identify small molecule agonists of the progesterone receptor (PR) signaling pathway - cell viability counter screen (AID 1346799; calls by dose curve; also: nearly all actives have a fitted effect of over 45% in size)
Procedure, shortened: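 Here, 3,000 PR-UAS-bla HEK293T cells per well were treated with compounds for 16 hr after a 6 hr preincubation at 37C and 5% CO2; cell viability is the CellTiter-Glo luminescence signal.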

[6] = qHTS assay to identify small molecule antagonists of the TGF-beta/Smad signaling pathway - cell viability counter screen (AID 1346824); also: nearly all actives have a fitted effect of over 50% in size
Procedure, shortened: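 Cytotoxicity counter-screen run in the same wells as the beta-lactamase Smad reporter read: CellTiter-Glo luminescence after 30 min at room temperature. HEK 293T SBE-bla cells had 5 hr compound exposure at 37 C with TGF-beta1 (0.25 ng/mL stock).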

[7] = qHTS assay to identify small molecule agonists of the TGF-beta/Smad signaling pathway - cell viability counter screen (AID 1346829); also: top concentration of the series differs between compounds; nearly all actives have a fitted effect of over 45% in size
Procedure, shortened: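 Luminescence from CellTiter-Glo, read after a 30 min room-temperature incubation, gives cell viability of SBE-bla HEK 293T cells treated 5 hr with compounds at 37 C.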

[8] = qHTS assay to identify small molecule agonists of the TGF-beta/Smad signaling pathway (AID 1346859; active = well fitted activation curve with a large enough effect in the signal ratio in the repeat runs, not every such curve was filed as active; the % refers to the signal ratio; also: series mostly up to about 77 µM)
Procedure, shortened: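 Each well held 4,000 SBE-bla HEK 293T cells incubated overnight before compound addition; 5 hr later the cleavable FRET substrate went on for 2 hr at room temperature, and fluorescence was read at two emissions.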

[9] = target: Thyrotropin-releasing hormone receptor (Homo sapiens) (UniProt P34981); experiment: qHTS assay to identify small molecule antagonists of the thyrotropin-releasing hormone receptor (TRHR) signaling pathway (AID 1346877; active = well fitted inhibition curve with a large enough effect in the repeat runs, not every such curve was filed as active; also: series mostly up to about 51 µM)
Procedure, shortened: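 Human TRHR in HEK293 cells; inhibition of the intracellular calcium rise triggered by 1 nM TRH was followed by fluorescence over 3 min. Compounds were run at 15 concentrations, three replicates each.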

[10] = target: Thyrotropin-releasing hormone receptor (Homo sapiens) (UniProt P34981); experiment: qHTS assay to identify small molecule agonists of the thyrotropin-releasing hormone receptor (TRHR) signaling pathway (AID 1346891; calls by dose curve; also: series mostly up to about 58 µM)
Procedure, shortened: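 Screening of agonists relied on calcium signalling in HEK293 cells expressing human TRHR: dye loading 2 h at 37 °C preceded compound addition and a 3-min fluorescence time course.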

[11] = Human pregnane X receptor (PXR) small molecule agonists, qHTS cell viability counter screen (AID 1346977); also: nearly all actives have a fitted effect of over 50% in size
Procedure, shortened: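 Tox21 qHTS format; PXR-Luc HepG2, 2,000/well, charcoal-stripped FBS 5%. Cpd exposure 24hr. Read: CellTiter-Fluor fluorescence, multiplexed with luciferase.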

[12] = Caspase-3/7 induction in HepG2 cells by small molecules, qHTS assay (AID 1346978); also: nearly all actives have a fitted effect of over 15% in size
Procedure, shortened: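 Caspase-3/7 induction was measured by Caspase-Glo 3/7 luminescence (30 min, room temperature) after a 17 hr compound exposure of wild-type HepG2 cells seeded at 2,000 per well and pre-incubated 5 hr.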

[13] = Caspase-3/7 induction in CHO-K1 cells by small molecules, qHTS assay (AID 1346980); also: nearly all actives have a fitted effect of over 15% in size
Procedure, shortened: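 Luminescent Caspase-Glo 3/7 read (30min, room temperature) quantified apoptosis induction. Cells were wild-type CHO-K1, treated with compound for 17hr at 37 C and 5% CO2.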

[14] = Caspase-3/7 induction in HepG2 cells by small molecules, qHTS cell viability counter screen (AID 1346981); also: series mostly up to about 92 µM; nearly all actives have a fitted effect of over 30% in size
Procedure, shortened: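 The parent HepG2 line is plated at 2,000 cells per well and rested 5 hr before compound pinning from DMSO stocks. Following a 16-hr treatment at 37 C, a fluorogenic live-cell substrate (CellTiter-Fluor) reports viability after 1 hr.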

[15] = target: Nuclear receptor subfamily 1 group I member 2 (Homo sapiens) (UniProt O75469); experiment: Human pregnane X receptor (PXR) small molecule agonists, qHTS assay (AID 1346982); also: nearly all actives have a fitted effect of over 35% in size
Procedure, shortened: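 After plating in 5% charcoal-stripped FBS and a 5 hr rest, PXR-Luc HepG2 cells received compounds in DMSO. Following 24 hr at 37 C, ONE-Glo was added and light output read.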

[16] = target: Cytochrome P450 2D6 (Homo sapiens) (UniProt P10635); experiment: Cytochrome P450 Family 2 Subfamily D Member 6 (CYP2D6) small molecule antagonists: luciferase reporter qHTS assay (AID 1671196); also: series mostly up to about 120 µM; nearly all actives have a fitted effect of over 50% in size
Procedure, shortened: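 Quantitative HTS of Tox21 chemicals against CYP2D6 using a luminescent proluciferin substrate. After NADPH addition, 1 h room-temperature reaction; luminescence recorded 20 min post detection reagent.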

[17] = Caspase-3/7 induction in CHO-K1 cells by small molecules, qHTS cell viability counter screen (AID 1346979); also: nearly all actives have a fitted effect of over 35% in size
Procedure, shortened: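 CellTiter-Fluor viability check, qHTS format: wild-type CHO-K1, 16hr compound treatment, 1hr reagent incubation, fluorescence read.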

[18] = target: Nuclear receptor subfamily 1 group I member 2 (Rattus norvegicus) (UniProt Q9R1A7); experiment: Rat pregnane X receptor (rPXR) activation by small molecules, qHTS assay (AID 1346983); settings: rPXR luciferase reporter cells, One-Glo luminescence, 24 h; stronger effect = higher value; also: nearly all actives have a fitted effect of over 20% in size
Procedure, shortened: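 Luminescent readout (One-Glo luciferase, 30 min room temperature) followed 24 hr compound treatment at 37 C of rPXR cells plated 2,000 per well and preincubated 5hr; qHTS format with compounds delivered in DMSO.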

[19] = target: Nuclear receptor subfamily 1 group I member 2 (Homo sapiens) (UniProt O75469); experiment: CYP3A4 induction through human pregnane X receptor (PXR) by small molecules, qHTS assay (AID 1346984); also: nearly all actives have a fitted effect of over 40% in size
Procedure, shortened: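 Human PXR activation is tracked via CYP3A4 promoter-luciferase in DPX-2 (HepG2) cells. Compounds treat cells for 24hr at 37C, and luminescence is read after One-Glo.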

[20] = target: Nuclear receptor subfamily 1 group I member 2 (Homo sapiens) (UniProt O75469); experiment: Human pregnane X receptor (PXR) activation by small molecules, qHTS assay (AID 1346985); also: nearly all actives have a fitted effect of over 40% in size
Procedure, shortened: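 DPX-2 cells (HepG2 co-transfected with a PXR response element and a CYP3A4-promoter luciferase construct) were seeded at 2,000 per well, rested 5 hr at 37C, then exposed to DMSO-dissolved compounds for 24 hr. Activation was read as luciferase luminescence.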
% is scaled to controls: 0 for no effect and ±100 for the full control effect.

Nuclear receptor subfamily 1 group I member 2 (Homo sapiens), sequence (O75469 whole entry, looked up): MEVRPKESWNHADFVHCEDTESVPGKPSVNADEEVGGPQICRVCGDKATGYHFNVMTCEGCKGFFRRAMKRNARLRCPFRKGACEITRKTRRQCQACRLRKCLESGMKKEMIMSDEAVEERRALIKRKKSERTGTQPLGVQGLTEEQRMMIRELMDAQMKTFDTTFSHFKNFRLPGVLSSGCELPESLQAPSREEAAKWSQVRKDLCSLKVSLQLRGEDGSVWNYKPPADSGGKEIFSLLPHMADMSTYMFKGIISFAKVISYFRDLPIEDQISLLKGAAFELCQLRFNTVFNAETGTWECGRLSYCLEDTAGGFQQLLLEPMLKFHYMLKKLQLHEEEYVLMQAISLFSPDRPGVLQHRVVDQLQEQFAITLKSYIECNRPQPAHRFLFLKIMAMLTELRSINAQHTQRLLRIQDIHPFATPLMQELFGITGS
Cytochrome P450 2D6 (Homo sapiens), sequence (P10635 whole entry, looked up): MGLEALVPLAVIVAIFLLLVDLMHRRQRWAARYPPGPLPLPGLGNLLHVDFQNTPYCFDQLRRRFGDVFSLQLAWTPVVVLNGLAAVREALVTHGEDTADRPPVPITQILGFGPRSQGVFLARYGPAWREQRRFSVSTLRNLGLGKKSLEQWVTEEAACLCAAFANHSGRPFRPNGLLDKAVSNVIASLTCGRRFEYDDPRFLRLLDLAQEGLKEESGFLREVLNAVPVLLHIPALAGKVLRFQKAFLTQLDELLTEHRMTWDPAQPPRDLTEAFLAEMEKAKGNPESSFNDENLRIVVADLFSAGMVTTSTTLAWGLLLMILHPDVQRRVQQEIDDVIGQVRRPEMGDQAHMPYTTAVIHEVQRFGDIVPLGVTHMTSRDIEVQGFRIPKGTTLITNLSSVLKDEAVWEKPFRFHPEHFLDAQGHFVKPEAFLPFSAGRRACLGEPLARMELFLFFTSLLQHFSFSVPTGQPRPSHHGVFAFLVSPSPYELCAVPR
Progesterone receptor (Homo sapiens), sequence (P06401 whole entry, looked up): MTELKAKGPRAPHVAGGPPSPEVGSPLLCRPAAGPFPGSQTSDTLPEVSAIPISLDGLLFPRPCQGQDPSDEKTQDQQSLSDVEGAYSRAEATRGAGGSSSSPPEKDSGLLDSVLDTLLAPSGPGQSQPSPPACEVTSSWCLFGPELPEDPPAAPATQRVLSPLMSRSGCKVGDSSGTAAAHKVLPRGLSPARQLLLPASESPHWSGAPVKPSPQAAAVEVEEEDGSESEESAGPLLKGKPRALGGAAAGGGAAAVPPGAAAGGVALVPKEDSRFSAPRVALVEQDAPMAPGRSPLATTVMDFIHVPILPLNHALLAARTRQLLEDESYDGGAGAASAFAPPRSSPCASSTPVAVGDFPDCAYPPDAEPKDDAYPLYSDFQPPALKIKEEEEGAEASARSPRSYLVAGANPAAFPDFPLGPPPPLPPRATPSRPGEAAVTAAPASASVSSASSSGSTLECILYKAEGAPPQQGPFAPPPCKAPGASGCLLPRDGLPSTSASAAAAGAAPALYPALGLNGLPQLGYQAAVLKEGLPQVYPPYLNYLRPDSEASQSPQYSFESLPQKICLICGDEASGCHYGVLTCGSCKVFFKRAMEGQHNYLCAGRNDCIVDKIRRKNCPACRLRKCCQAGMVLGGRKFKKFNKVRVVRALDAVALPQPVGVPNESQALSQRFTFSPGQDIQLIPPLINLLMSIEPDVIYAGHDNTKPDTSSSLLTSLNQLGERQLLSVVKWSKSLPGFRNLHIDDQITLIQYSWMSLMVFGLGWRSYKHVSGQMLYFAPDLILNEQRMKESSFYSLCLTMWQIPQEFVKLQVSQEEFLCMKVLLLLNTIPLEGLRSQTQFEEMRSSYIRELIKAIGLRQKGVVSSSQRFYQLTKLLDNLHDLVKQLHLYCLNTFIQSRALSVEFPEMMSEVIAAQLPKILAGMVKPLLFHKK
Thyrotropin-releasing hormone receptor (Homo sapiens), sequence (P34981 whole entry, looked up): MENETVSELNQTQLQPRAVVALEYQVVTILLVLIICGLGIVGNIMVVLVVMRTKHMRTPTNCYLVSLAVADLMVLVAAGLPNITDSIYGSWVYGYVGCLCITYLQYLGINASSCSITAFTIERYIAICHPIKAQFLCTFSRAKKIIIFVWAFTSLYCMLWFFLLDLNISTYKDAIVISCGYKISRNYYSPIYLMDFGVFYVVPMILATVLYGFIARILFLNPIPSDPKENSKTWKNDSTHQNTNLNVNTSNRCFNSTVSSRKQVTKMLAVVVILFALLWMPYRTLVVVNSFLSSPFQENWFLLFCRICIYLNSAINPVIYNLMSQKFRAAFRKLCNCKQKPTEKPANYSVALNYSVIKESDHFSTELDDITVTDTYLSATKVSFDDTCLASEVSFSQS
Nuclear receptor subfamily 1 group I member 2 (Rattus norvegicus), sequence (Q9R1A7 whole entry, looked up): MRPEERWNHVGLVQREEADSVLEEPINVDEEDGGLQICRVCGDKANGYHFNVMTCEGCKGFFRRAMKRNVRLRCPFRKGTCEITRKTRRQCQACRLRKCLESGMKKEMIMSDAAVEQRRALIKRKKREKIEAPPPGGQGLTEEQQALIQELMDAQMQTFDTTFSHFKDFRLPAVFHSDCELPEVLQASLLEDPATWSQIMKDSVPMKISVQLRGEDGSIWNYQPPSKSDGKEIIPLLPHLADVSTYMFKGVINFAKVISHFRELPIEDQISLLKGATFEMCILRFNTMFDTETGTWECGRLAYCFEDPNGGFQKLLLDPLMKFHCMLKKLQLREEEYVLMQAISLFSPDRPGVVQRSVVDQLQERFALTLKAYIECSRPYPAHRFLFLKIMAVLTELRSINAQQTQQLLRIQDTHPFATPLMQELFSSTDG

C=CC(=O)OCCOC(=O)C=C
inactive: Potency [1] | Potency [2] | Potency [3] | Potency [4] | Potency [5] | Potency [6] | Potency [7] | Potency [8] | Potency [9] | outcome [10] | Potency [11] | Potency [12] | Potency [13] | Potency [14] | Potency [15] | Potency [16]

O=C(O)c1cccc(C(F)(F)F)c1
inactive: Potency [1] | Potency [2] | Potency [3] | Potency [4] | Potency [5] | Potency [6] | Potency [7] | Potency [8] | Potency [11] | Potency [12] | Potency [17] | Potency [13] | Potency [14] | Potency [15] | Potency [16]

CCCCCC/C=C\CCCCCCCC(=O)O
inactive: Potency [1] | Potency [2] | Potency [3] | Potency [4] | Potency [5] | Potency [6] | Potency [7] | Potency [8] | Potency [9] | outcome [10] | Potency [11] | Potency [12] | Potency [14] | Potency [15] | Potency [16]

c1cnccn1
inactive: Potency [1] | Potency [2] | Potency [3] | Potency [4] | Potency [5] | Potency [6] | Potency [7] | Potency [8] | Potency [9] | outcome [10] | Potency [11] | Potency [17] | Potency [13] | Potency [14] | Potency [15] | Potency [16]

C#Cc1ccc(-c2ccccc2F)cc1
inactive: Potency [1] | Potency [2] | Potency [3] | Potency [4] | Potency [5] | Potency [6] | Potency [7] | Potency [8] | Potency [9] | outcome [10] | Potency [11] | Potency [12] | Potency [17] | Potency [15] | Potency [16]

O[C@@H]([C@H](O)[C@H](O)CBr)[C@H](O)CBr
inactive: Potency [1] | Potency [2] | Potency [3] | Potency [4] | Potency [5] | Potency [6] | Potency [7] | Potency [8] | Potency [11] | Potency [12] | Potency [17] | Potency [13] | Potency [14] | Potency [15] | max activation [18] -0.988% | Potency [19] | Potency [20] | Potency [16]

O=C(O)c1cc(-c2ccc(F)cc2F)ccc1O
inactive: Potency [1] | Potency [2] | Potency [3] | Potency [4] | Potency [5] | Potency [6] | Potency [7] | Potency [11] | Potency [12] | Potency [17] | Potency [13] | Potency [14] | Potency [15] | max activation [18] -2% | Potency [19] | Potency [20] | Potency [16]

— PubChem BioAssay (Tox21)
